The list is not random: actives were taken first. Their share in the collection is about 0.9%.
HIV TAR-Tat: HIV-1 TAR-Tat binding disruption. z-score (no concentration beside the values). HIV-1 TAR RNA, Tat peptide displacement FRET; stronger effect = higher value. 100,000 compounds, 0.6% hits; active means z-score of 3 or more in at least 2 runs
CDC25B CDK2 inh: human CDC25B-CDK2/CyclinA binding inhibition; AID 1259370; z-score (test concentration not listed); 94,000 compounds, 0.72% hits; P30305+P24941; HTRF CDC25B-CDK2/CyclinA binding, anti-His/anti-Flag; stronger effect = higher value; in the data active means z-score above about 3.2
Hits are given with their value; - = inactive; . = not tested or not shown.

SMILES	HIV TAR-Tat	CDC25B CDK2 inh
COc1ccc(/C=C/C(=O)O)cc1OC	-	.
Cc1oc2cc3oc(=O)ccc3cc2c1-c1ccccc1	.	-
O=C1c2ccccc2-c2onc3c(N4CCOCC4)cc(Nc4ccc(F)cc4)c1c23	-	12.7
CSc1ccc(C2Nc3ccccc3S(=O)(=O)N2Cc2ccccc2)cc1 (centres undefined)	.	-
Cc1[nH]ccc2c1[nH]c1cc(=O)ccc12	22	.
CC1CC(C)CN(S(=O)(=O)N2CCCC(C(=O)NCCC3=CCCCC3)C2)C1 (centres undefined)	-	.
CC1CCN(S(=O)(=O)c2ccc3nc(N4CCCC4)ccc3c2)CC1	-	.
O=C(Nc1nc(CC(=O)N2CCN(C(=O)c3ccco3)CC2)cs1)C1CC1	-	.
CCN1CCC(N(Cc2cccs2)S(=O)(=O)c2ccc3c(c2)C(C)(C)C(=O)N3C)CC1	-	.
Cc1cc(-c2ccc(=O)[nH]n2)cc(S(=O)(=O)N2CCC(Cc3ccccc3)CC2)c1C	8.8	.
C=CCNC(=O)Nc1ccc2nc3c4ccccc4c4ccccc4c3nc2c1	.	21
CC(C)OCCCNC(=O)CN1C(=O)c2ccccc2S1(=O)=O	-	-
COC(=O)c1sc2cccc(F)c2c1S(=O)(=O)NCc1ccco1	-	.
COc1ccc(-c2coc3cc(O)ccc3c2=O)c(O)c1O	23	.
O=c1c(Cc2ccc(F)cc2)c(O)nc2n1CCCS2	-	-
CC1CCC(NC(=O)C2(C)Cn3c(cc4occc43)C(=O)N2CCN2CCOCC2)CC1 (centres undefined)	-	.
Clc1ccccc1-c1ccc(-c2nn3c(-c4ccco4)nnc3s2)o1	-	15.2
CCn1nc(-c2ccccn2)nc2c(=O)n(C)c(=O)nc1-2	-	-
CCc1c(C)nc2nc(-c3ccco3)[nH]n2c1=O	-	-
C=CCOc1ccc(C2CC(=O)Nc3c2c(C)nn3-c2nncc(-c3ccc(F)cc3)n2)cc1 (centres undefined)	16	-
Cc1ccccc1-c1nn2c(C(F)(F)F)nnc2s1	-	-
Cn1c(=O)c2c3nc4ccccc4cc3c(=O)n(C)c2n(C)c1=O	.	20
CCOc1ccc(C2CC(=O)N3CN(CCO)CSC3=C2C#N)cc1 (centres undefined)	-	-
c1ccc2c(-c3ccncc3)c[nH]c2c1	-	.
Cc1nc(N)sc1-c1csc(Nc2cccc(Cl)c2C)n1	-	9.37
SMILES	HIV TAR-Tat	CDC25B CDK2 inh
COc1ccc(NC2CCCCC2NS(=O)(=O)c2ccccc2)cc1 (centres undefined)	-	-
O=C1c2ccccc2S(=O)(=O)N1CC(O)COc1ccccc1 (centres undefined)	.	-
Cc1ccc2c(ccc(/C=C3\Sc4ccccc4N3C)[n+]2C)c1	-	-
COc1cc2occ(-c3cc4c(cc3OC)OCO4)c(=O)c2cc1OC	-	.
COc1ccccc1C1Nc2cccc3cccc(c23)N1	-	-
COc1ccc(-c2nc(SCc3cc(=O)c4cccc(Cl)c4[nH]3)n[nH]2)cc1	6.8	.
FC(F)(F)C(=C(N=C(Cl)SOCc1ccccc1)C(F)(F)C(F)(F)F)C(F)(F)F	.	-
CCOc1cc(C2Nc3cccc4cccc(c34)N2)ccc1O	8	-
C=CCNc1ncnc2c1cnn2-c1ccc(C)cc1	-	.
CCCCCN(CCS(=O)(=O)N1CCNCC1)S(=O)(=O)c1ccc(C)cc1	-	.
Cc1ccccc1S(=O)(=O)Nc1cccc(CCc2nc3ccccc3n2C)c1	-	.
COc1ccc2nc(NC(=O)Nc3cc(Cl)c(OC)cc3OC)sc2c1	5.3	-
O=S(=O)(NC1CCCCC1Nc1ccc(F)cc1)c1ccccc1 (centres undefined)	-	8.62
Cc1ccc2c(CC(=O)N(Cc3ccc(F)cc3)C3CCS(=O)(=O)C3)coc2c1C (centres undefined)	-	-
COc1ccccc1-c1nc(CSc2nc3ncccc3[nH]2)c(C)o1	-	.
CC1CCC(NC(=O)C2(C)Cn3c(cc4occc43)C(=O)N2C2CCC(C)CC2)CC1 (centres undefined)	5.4	.
Cc1noc(C)c1C(=O)N1CCN(C(=O)c2ccco2)CC1	.	-
CCOC(=O)Cn1c(=O)oc2cc(S(=O)(=O)N(CC(C)C)CC(C)C)ccc21	-	-
Cc1sc2ncn(CC(=O)N3CCCCC3C)c(=O)c2c1S(=O)(=O)N1CCN(C)CC1 (centres undefined)	.	16.5
COc1ccc(Nc2cc(N3CCOCC3)c3noc4c3c2C(=O)c2ccccc2-4)cc1	-	-
COc1ccc(-c2nnc3c4cc5c(cc4n(Cc4ccccc4)cc2-3)OCCO5)cc1OC	-	-
